Measurements: PubChem BioAssay AID1224903 (Bradner/Qi Labs at DFCI, 2016)
“And” between values parts separate entries of the source, which are not always exact repeats. Equal values may be shown once. About 720 (1.1%) of roughly 66,000 compounds were called active. No stated cut-off is given here; in the data, active means normalised signal below about 0.5; inactive means the rest, inconclusive results apart. The full list was thinned out, with actives kept by preference.

The compounds below were run against Chromobox protein homolog 7 (Homo sapiens) (UniProt O95931) (assay: CBX7 chromodomain binding inhibitors, primary screen, biochemical, AlphaScreen (AID 1224903)). Details: AlphaScreen His6-CBX7 / biotin-H3K27me3 peptide binding, stronger effect = lower value; z-score: measured here: z-score of CBX7 signal.
Chromobox protein homolog 7 (Homo sapiens), sequence (O95931 whole entry, looked up): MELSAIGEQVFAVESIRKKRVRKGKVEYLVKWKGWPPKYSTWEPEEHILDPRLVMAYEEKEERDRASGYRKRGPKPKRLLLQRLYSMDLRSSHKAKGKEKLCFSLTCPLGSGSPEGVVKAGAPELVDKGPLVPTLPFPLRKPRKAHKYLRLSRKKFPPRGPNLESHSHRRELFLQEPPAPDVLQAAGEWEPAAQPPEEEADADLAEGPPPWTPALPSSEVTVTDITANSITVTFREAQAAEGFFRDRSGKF
In the case of `Cc1ccc(-c2nnc(Nc3ccc(OCC(N)=O)cc3)c3ccccc23)cc1S(=O)(=O)NC(C)C`, the normalised signal (fraction of DMSO) is reported as 0.723 (inactive) and the z-score is reported as -5.21. In the case of `Cc1cc(C)cc(NS(=O)(=O)c2cnc[nH]2)c1`, the normalised signal (fraction of DMSO) is reported as 1.01 (inactive) and the z-score is reported as 0.0588. `O=C(NCc1ccccc1)C1CCN(c2nc3ccccc3o2)CC1` was tested, and the normalised signal (fraction of DMSO) was 1.02 (inactive) and the z-score was 0.778. In the case of `COc1ccc(Cl)cc1C1CC(=O)Nc2cc3c(cc21)OCO3` (stereo unspecified), the normalised signal (fraction of DMSO) is reported as 1.03 (inactive) and the z-score is reported as 0.351. For `COc1cccc(-c2nc(CS(=O)(=O)CC(=O)NCCCN(CC(C)C)CC(C)C)c(C)o2)c1`, the normalised signal (fraction of DMSO) was 1.42 (inactive) and the z-score was 3.56. `O=C(Nc1ccccc1Cl)N1CCCCC1c1cccnc1` (stereo unspecified) was tested, and the normalised signal (fraction of DMSO) was 0.995 (inactive) and the z-score was -0.051. `Cc1ccc(-c2nc(Nc3ccccc3)sc2C)cc1` was tested, and the normalised signal (fraction of DMSO) was 0.99 (inactive) and the z-score was -0.257. `CCOC(=O)c1cnc2cc(Cl)c(OC)cc2c1Nc1ccc(C(F)(F)F)cc1` was tested, and the normalised signal (fraction of DMSO) was 0.983 (inactive) and the z-score was -0.244. With `COc1ccc(CNC(=O)C2CCN(S(=O)(=O)c3c(C)noc3C)CC2)cc1` the normalised signal (fraction of DMSO) was 1.02 (inactive) and the z-score was 0.788. `CCOC(=O)C1CCCN(c2c(N3CC(C)CC(C)C3)c(=O)c2=O)C1` (stereo unspecified) was tested, and the normalised signal (fraction of DMSO) was 0.898 (inactive) and the z-score was -2.3. In the case of `CN(CC(=O)NCCc1ccccc1)S(=O)(=O)c1cnc[nH]1`, the normalised signal (fraction of DMSO) is reported as 1.26 (inactive) and the z-score is reported as 2.17. With `COc1ccc(OCc2nc(C#N)c(N(C)Cc3ccccc3)o2)cc1` the normalised signal (fraction of DMSO) was 0.575 (inactive) and the z-score was -2.65. With `Cc1nc2sccn2c1-c1csc(Nc2ccc(S(N)(=O)=O)cc2)n1` the normalised signal (fraction of DMSO) was 1.07 (inactive) and the z-score was 0.0851. In the case of `COc1cccc(-n2ccnc2SCC(=O)Nc2ccc(Br)cc2)c1`, the normalised signal (fraction of DMSO) is reported as 0.458 (active) and the z-score is reported as -0.719. `CCCN1C(=O)C(O)(CC(=O)c2ccc(CC)cc2)c2cc(Br)ccc21` (stereo unspecified) was tested, and the normalised signal (fraction of DMSO) was 0.0492 (active) and the z-score was -1.07. With `COc1cccc(C(=O)Nc2ccc3oc(-c4ccccc4)nc3c2)c1` the normalised signal (fraction of DMSO) was 1.16 (inactive) and the z-score was 2.43. With `COc1ccc(-n2c3c(cc(C(=O)NC(C)(C)C)c2=O)C(=O)CC(C)(C)C3)cc1` the normalised signal (fraction of DMSO) was 1.06 (inactive) and the z-score was 0.667. For `COc1ccc(-c2cc(C(=O)NCCCn3ccnc3)no2)cc1`, the normalised signal (fraction of DMSO) was 0.983 (inactive) and the z-score was -0.364. With `CCCCNC(=O)CN1C(=O)COc2ccccc21` the normalised signal (fraction of DMSO) was 0.475 (active) and the z-score was -4.69. For `Cc1ccc(Cn2c(=O)cc(C(=O)NC3CC3)c3ccccc32)cc1`, the normalised signal (fraction of DMSO) was 0.912 (inactive) and the z-score was -0.873. With `Cc1cc(C)cc(OC(C)C(=O)N(Cc2ccc(Cl)cc2)C2CCS(=O)(=O)C2)c1` (stereo unspecified) the normalised signal (fraction of DMSO) was 0.978 (inactive) and the z-score was -0.282. For `CCc1ccc(C(=O)CC2(O)C(=O)N(CCc3ccccc3)c3ccc(Br)cc32)cc1` (stereo unspecified), the normalised signal (fraction of DMSO) was 0.626 (inactive) and the z-score was -10.8. `O=C(Nc1ccccc1C(=O)Nc1ccccc1)c1cccc(S(=O)(=O)N2CCCCC2)c1` was tested, and the normalised signal (fraction of DMSO) was 0.764 (inactive) and the z-score was -2.54. With `COc1cc(-c2nc(-c3ccccc3)c(-c3ccccc3)[nH]2)ccc1OCC(=O)O` the normalised signal (fraction of DMSO) was 0.774 (inactive) and the z-score was -0.891. `Cc1cccc(C)c1Nc1c(-c2ccsc2)nc2cnccn12` was tested, and the normalised signal (fraction of DMSO) was 0.944 (inactive) and the z-score was -0.669. `COc1ccc(Cl)cc1NC(=O)C1c2cc(OC)c(OC)cc2C(=O)N(C)C1c1ccccc1F` (stereo unspecified) was tested, and the normalised signal (fraction of DMSO) was 1.06 (inactive) and the z-score was 1.16. In the case of `Fc1ccc(-c2cc(C(F)(F)F)nc(NCc3ccc(Cl)cc3)n2)cc1`, the normalised signal (fraction of DMSO) is reported as 1.25 (inactive) and the z-score is reported as 2.79. In the case of `Cc1ccc(-c2nc(C#N)c(NCCCn3ccnc3)o2)cc1`, the normalised signal (fraction of DMSO) is reported as 0.442 (active) and the z-score is reported as -0.658. `Cc1ccc(Nc2nc(-c3ccccc3)c3cc(Cl)ccc3n2)cc1` was tested, and the normalised signal (fraction of DMSO) was 1.7 (inactive) and the z-score was 11.8. In the case of `Cc1ccc(-c2nnc(SCC(=O)Nc3cc(C)on3)o2)cc1`, the normalised signal (fraction of DMSO) is reported as 1.19 (inactive) and the z-score is reported as 2.87. In the case of `CCOc1ccc(-n2ccnc2SCC(=O)Nc2cccc(Cl)c2)cc1`, the normalised signal (fraction of DMSO) is reported as 0.445 (active) and the z-score is reported as -0.736. For `CCOc1ccc(-c2nnc(Nc3ccc(C(N)=O)cc3)c3ccccc23)cc1`, the normalised signal (fraction of DMSO) was 0.436 (active) and the z-score was -2.64. In the case of `Cc1cc(C)nc(N=C(N)N2CCC(Cc3ccccc3)CC2)n1`, the normalised signal (fraction of DMSO) is reported as 0.97 (inactive) and the z-score is reported as -0.61. `COc1ccccc1NC(=O)Cn1ccc2ccccc2c1=O` was tested, and the normalised signal (fraction of DMSO) was 0.981 (inactive) and the z-score was -0.168. With `Cc1ccc(Cc2cnc(CN(C)C)c(O)c2)cc1` the normalised signal (fraction of DMSO) was 0.477 (active) and the z-score was -6.92. In the case of `CCCCOc1ccc(C(=O)N(Cc2ccc(OC)cc2)C2CCS(=O)(=O)C2)cc1` (stereo unspecified), the normalised signal (fraction of DMSO) is reported as 0.91 (inactive) and the z-score is reported as -0.0894. For `CCCNC(=O)c1nn2c(C(F)(F)F)cc(-c3ccco3)nc2c1Br`, the normalised signal (fraction of DMSO) was 1.09 (inactive) and the z-score was 2.47. In the case of `O=C(NCc1ccccc1)C1C2C=CC3(CN(Cc4ccccc4Cl)C(=O)C13)O2` (stereo unspecified), the normalised signal (fraction of DMSO) is reported as 0.955 (inactive) and the z-score is reported as -2.13. With `COc1ccc(-c2nnc(NC(=O)c3ccc(S(=O)(=O)N4CC(C)OC(C)C4)cc3)o2)c(OC)c1` (stereo unspecified) the normalised signal (fraction of DMSO) was 0.629 (inactive) and the z-score was -8.38. With `Cc1cccc(C)c1Nc1c(-c2ccccn2)nc2sccn12` the normalised signal (fraction of DMSO) was 0.5 (active) and the z-score was -5.94. For `Cc1ccc(NC(=O)c2cc(C)nn2-c2ccccc2)c(C)c1`, the normalised signal (fraction of DMSO) was 1.04 (inactive) and the z-score was 1.18. For `O=C(COc1ccc(Cl)cc1)NCc1nnc(SCC(=O)NCC2CCCO2)o1` (stereo unspecified), the normalised signal (fraction of DMSO) was 1.04 (inactive) and the z-score was 1.76. For `CCCNC(=O)c1ccc2c(c1)N(Cc1ccccc1)C(=O)c1ccccc1S2(=O)=O`, the normalised signal (fraction of DMSO) was 1.14 (inactive) and the z-score was 2.25. In the case of `COc1ccc2c(c1OC)C(=O)N(c1ncn[nH]1)C2`, the normalised signal (fraction of DMSO) is reported as 0.25 (active) and the z-score is reported as -16. With `Cc1c(CNC2CCCCC2C)c(C(=O)O)c(C)n1Cc1ccccc1` (stereo unspecified) the normalised signal (fraction of DMSO) was 1.01 (inactive) and the z-score was 0.18. For `Cc1cc(NCC(C)c2ccccc2)n2ncnc2n1` (stereo unspecified), the normalised signal (fraction of DMSO) was 1.03 (inactive) and the z-score was 0.546. With `Cc1sc2ncnc(NCC3(c4ccccc4)CCCC3)c2c1C` the normalised signal (fraction of DMSO) was 1.08 (inactive) and the z-score was 1.89. In the case of `CCN(CCCNC(=O)c1c[nH]c2ccc(S(=O)(=O)N(CC)CC)cc2c1=O)c1cccc(C)c1`, the normalised signal (fraction of DMSO) is reported as 0.423 (active) and the z-score is reported as -6.22. For `Cc1ccc(Cl)cc1N1CCN(C(=O)Cn2ncc3c2-c2ccccc2OC3)CC1`, the normalised signal (fraction of DMSO) was 0.728 (inactive) and the z-score was -7.81. `Cc1ccc(OCC(=O)Nc2cccc(-c3nc4ncccc4o3)c2)cc1` was tested, and the normalised signal (fraction of DMSO) was 1.02 (inactive) and the z-score was 0.227. `COc1ccc(CCNC(=O)c2cn(-c3ccc(Cl)cc3)c(=O)c3ccccc23)cc1OC` was tested, and the normalised signal (fraction of DMSO) was 1.03 (inactive) and the z-score was 0.92. For `COc1cccc(Nc2nc(-c3ccc(Cl)cc3)cs2)c1`, the normalised signal (fraction of DMSO) was 0.908 (inactive) and 0.897 (inactive) and the z-score was -1.58 and -2.88. In the case of `COc1ccc(-c2noc(CCC(=O)NCc3cccc(OC)c3)n2)cc1`, the normalised signal (fraction of DMSO) is reported as 0.872 (inactive) and the z-score is reported as -1.96. With `CC(C)c1ccc(C(=O)CC2(O)C(=O)N(Cc3ccccc3)c3ccc(Br)cc32)cc1` (stereo unspecified) the normalised signal (fraction of DMSO) was 0.876 (inactive) and the z-score was -1.19. For `Cc1ccc(C(C)C)cc1OCC(O)Cn1cnc2ccccc21` (stereo unspecified), the normalised signal (fraction of DMSO) was 0.815 (inactive) and the z-score was -2.55. `Cc1ccc(C)c(CN2C(=O)CSc3ccc(C(=O)NCCCN4CCCCCC4)cc32)c1` was tested, and the normalised signal (fraction of DMSO) was 0.98 (inactive) and the z-score was -0.433. For `Nc1nonc1-c1noc(-c2c(F)cccc2F)n1`, the normalised signal (fraction of DMSO) was 1.09 (inactive) and the z-score was 0.864. With `COc1ccc2[nH]c(C)c(CCNS(=O)(=O)c3cc(Br)ccc3OC)c2c1` the normalised signal (fraction of DMSO) was 0.363 (active) and the z-score was -0.634. With `COc1cc(Cl)c(C)cc1NC(=O)c1n[nH]c(=O)c2ccccc12` the normalised signal (fraction of DMSO) was 1.01 (inactive) and the z-score was 0.38. For `Fc1cnc(Nc2ccc(Cl)cc2)nc1Nc1ccc(Cl)cc1`, the normalised signal (fraction of DMSO) was 1.05 (inactive) and the z-score was 0.523. With `COc1ccc(CCNC(=O)CSc2nnc(CNC(=O)c3cccs3)o2)cc1OC` the normalised signal (fraction of DMSO) was 0.975 (inactive) and the z-score was -0.715. For `CCOc1ccc(C(=O)Nc2c3c(nn2-c2cccc(C)c2C)CSC3)cc1`, the normalised signal (fraction of DMSO) was 1.01 (inactive) and the z-score was 0.119. `COC(CNC(=O)c1csc2c1CCCCC2)OC` was tested, and the normalised signal (fraction of DMSO) was 0.834 (inactive) and the z-score was -2.13.
